From PubChem BioAssay
E coli Lon inh: inhibits E. coli Lon protease; P0A9M0; purified E. coli Lon protease, fluorescence polarization; inhibition, % at 7.94 µM; hit rate 0.42% among 360,000; in the data active = inhibition above about 13%, passing the limit was not always enough;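 note: 0% = enzyme with probe and DMSO and 100% = no enzyme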
MCL1 BIM primary: inhibitors of human MCL1 binding to BIM-BH3 peptide; Q07820; GST-MCL1 / FITC-Bim-BH3 fluorescence polarization; inhibition, % at 10.9 µM; hit rate 0.68% among 320,000;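 active = inhibition above the mean inhibition of all tested compounds plus 3 SD, set per campaign, cut at about 40% in these data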;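 note: 0% = DMSO wells and 100% = unlabeled Bim-BH3 peptide control; higher means more loss of mP so more displacement of Bim peptide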
MEX-5 binding: C. elegans MEX-5 TCR-2 RNA binding activity. AID 1832. hit rate 0.38% among 300,000. activity score (negative = inhibition of binding), % at 10 µM. Q9XUB2. MEX-5/FITC-TCR2 RNA binding, fluorescence polarization; active compounds read low;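 active = inhibition past about -25% in most replicates, and total fluorescence under double the plate's negative control median, limit read from the data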;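 note: 0% = DMSO and -100% = 5 µM competing unlabeled TCR2 RNA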
BCLXL inh: inhibitors of human Bcl-xL | GST-Bcl-xL / FITC-Bim BH3 peptide fluorescence polarization | AID 2129 | Q07817 | hit rate 0.7% among 320,000 | inhibition, % at 10.9 µM;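 active = inhibition above the mean of all tested compounds plus 3 SD, cutoff set per campaign, cut at about 30% in these data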;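 note: 0% = DMSO wells and 100% = unlabeled Bim-BH3 peptide competitor; inhibitors lower millipolarization by displacing the labeled peptide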
GLD-1 TGE inh: GLD-1-TGE RNA interaction inhibition (C. elegans) | AID 2280 | purified GLD-1 + fluorescein TGE RNA, fluorescence polarization | inhibition, % at 5.96 µM | hit rate 0.44% among 320,000 | Q17339;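 active = percent inhibition above a per-plate cutoff, the plate mean of test compounds plus 3 SD, cut at about 30% in these data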;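 note: 0% = DMSO wells with GLD-1 and probe and 100% = wells lacking GLD-1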
Target sequence (Q17339 whole entry, looked up): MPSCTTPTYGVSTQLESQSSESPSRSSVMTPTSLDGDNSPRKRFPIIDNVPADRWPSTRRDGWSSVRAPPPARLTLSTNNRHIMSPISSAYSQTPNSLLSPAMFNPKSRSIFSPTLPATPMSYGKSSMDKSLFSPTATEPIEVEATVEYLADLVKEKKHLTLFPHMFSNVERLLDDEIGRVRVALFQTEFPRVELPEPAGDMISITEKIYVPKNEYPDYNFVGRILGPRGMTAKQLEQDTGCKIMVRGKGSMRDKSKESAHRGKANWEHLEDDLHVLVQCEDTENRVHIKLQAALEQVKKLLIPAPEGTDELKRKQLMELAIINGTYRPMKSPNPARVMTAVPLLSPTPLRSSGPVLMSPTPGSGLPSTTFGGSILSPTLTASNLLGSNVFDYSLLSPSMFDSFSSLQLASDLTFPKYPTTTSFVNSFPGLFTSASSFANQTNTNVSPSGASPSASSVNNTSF
Starred values were filed as active, the others as inactive; . = no result shown. In the library only some 1.4% were active in any assay of this set; here they are far more common.

SMILES | E coli Lon inh | MCL1 BIM primary | MEX-5 binding | BCLXL inh | GLD-1 TGE inh
CC(Cc1ccccc1)NC(=O)CCCN1C(=O)c2ccccc2C1=O (configuration not stated) | 2 | -2 | 3 | 2 | 4
CCCCn1c(-c2ccccc2C)nc2cc3[nH]c(=O)c(C(C)C)nc3cc21 | -2 | 32 | 0 | 30* | 7
O=C(NNc1ccc([N+](=O)[O-])cc1)Nc1ccccc1 | 3 | 6 | 0 | 3 | 3
Cc1cc(NC(=O)CSc2nc3c(c(=O)n2CCc2ccccc2)SC(C)C3)no1 (configuration not stated) | 0 | 0 | 0 | 31* | -5
COc1ccccc1-c1cc(NC=O)c2ncc(-c3cccc(C(F)(F)F)c3)n2c1 | -11 | . | . | . | .
Cc1cc(C(=O)NNC(=O)CCCCC(=O)NNC(=O)c2cc(C)[nH]n2)n[nH]1 | -10 | 11 | -37* | -1 | 7
CCOc1ccc(C2C=C(c3ccc(C)cc3)Nc3ncnn32)cc1 (configuration not stated) | . | 41* | -4 | 47* | 26
O=C(CN1C(=O)NC2(CCCCC2)C1=O)N1CCOCC1 | 2 | 0 | . | 4 | 5
FC(F)(F)c1ccc(C2Nc3cccc4cccc(c34)N2)cc1 | -1 | . | . | . | .
Oc1c(C=NCc2ccccc2)sc2ccccc12 | 6 | 10 | -1 | 6 | 3
CC1CCCCC1NC(=O)Cn1cnc2sccc2c1=O (configuration not stated) | -14 | . | . | . | .
CCN(CCCCN1C(=O)c2ccccc2C1=O)c1ccc2c(c1)C(=O)N(C)C2=O | -1 | 49* | -15 | 38* | 6
CN(CC(=O)NC1CCCCCC1)S(=O)(=O)c1cnc[nH]1 | 3 | 1 | 2 | -28 | 1
Cc1cc(C)nc(NN2C(=O)/C(=C/c3ccccc3)SC2=S)n1 | 8 | 14 | -6 | 15 | 4
CC(C)CCC(=O)N1CCC(N2CCC(C(=O)NCc3ccccn3)CC2)CC1 | -6 | 7 | -5 | 16 | 6
COc1ccc(Nc2nc3ccccc3nc2-n2nc(C)cc2C)cc1 | -8 | 0 | -1 | -3 | 0
CCn1c(SCC(=O)Nc2cc(C)on2)nnc1-c1ccco1 | 2 | -2 | -1 | 3 | -1
O=C1c2cccc3c([N+](=O)[O-])ccc(c23)C(=O)N1c1nccs1 | 13 | 28 | -1 | 31* | 25
CC(NC(=O)Nc1ccc([N+](=O)[O-])cc1)C(c1cccs1)N1CCCC1 (configuration not stated) | 13 | 2 | -2 | 52* | 4
CCOC(=O)C1=C(C)S/C(=C\N(C)C)C1=O | -5 | 14 | 1 | 2 | 9
Cc1nn(C)c(C)c1CN(C)C(=O)C1c2ccccc2Oc2ccccc21 | 7 | 37 | -47* | 31* | 30
Cc1ccccc1-c1cnc(C(O)c2ccc(F)cc2)[nH]1 (configuration not stated) | 1 | . | . | . | .
N#Cc1ccccc1CN1C(=O)S/C(=C/c2cccn2-c2ccc(C(=O)O)cc2)C1=O | -11 | 20 | 1 | 3 | 1
Fc1ccc(C(c2nnnn2CCc2ccccc2)N2CCCc3ccccc32)cc1 (configuration not stated) | 2 | 4 | -1 | 4 | 1
Cc1ccc(C(c2sc3ncnn3c2O)N2CC(C)CC(C)C2)cc1 (configuration not stated) | -12 | -6 | -1 | 56* | -2
SMILES | E coli Lon inh | MCL1 BIM primary | MEX-5 binding | BCLXL inh | GLD-1 TGE inh
CCC1CCCCN1Cc1c(O)ccc2c(=O)c(-c3ccccc3)coc12 (configuration not stated) | -3 | -3 | 3 | 1 | -46
CCOc1ccc(NC(=O)C(=O)NCCN2CCN(S(=O)(=O)c3ccccc3)CC2)cc1 | -10 | 8 | -2 | 4 | 5
O=c1cc(-c2ccc(O)c(O)c2)oc2cc(O)cc(O)c12 | -5 | 38 | -33* | 13 | 5
Cc1nn(CC(=O)N2CCN(C)CC2)c(=O)c2ccccc12 | -5 | 9 | -3 | 2 | -6
CCOC(=O)C1=C(C)N=c2s/c(=C\c3cccn3C)c(=O)n2C1c1cccc(OC)c1OC (configuration not stated) | -42 | -17 | -40* | -12 | -20
COc1ccc(S(=O)(=O)N2CCCCC2)cc1NC(=O)CCNC(=O)c1ccccc1Cl | -2 | 28 | . | 32* | 8
CC1=NN(C(N)=S)C(=O)C1N=Nc1cccc(C(=O)O)c1 (configuration not stated) | -6 | . | -30* | . | .
